Screening data (PubChem)
Pf growth 48h = Primary qHTS for delayed death inhibitors of the malarial parasite plastid, 48 hour incubation; P. falciparum luciferase growth in erythrocytes, 48 h; Potency, µM (highest dose often 28.7 µM), hits mostly inhibitors; actives 5.9% (n = 310,000); AID 504832, 2011
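Erythrocytes infected with P. falciparum carrying an integrated firefly luciferase reporter (2% hematocrit, 0.1% parasitemia final) were exposed to compounds in RPMI 1640 with 0.5% Albumax at 37 C, 5% CO2. Growth inhibition was scored as reduced luminescence.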
Shiga toxin inh = A qHTS for Small Molecule Inhibitors of Shiga Toxin. Vero cells, Shiga toxin protein synthesis inhibition reporter. inhibition, % at 38.7 µM. actives 9.2% (n = 290,000). AID 2315, 2010; in the data active means inhibition mostly above about 28%, no sharp cut-off; inactive means mostly below about 43%
HCMV antiviral = qHTS Assay for inhibitors of the human cytomegalovirus (HCMV); HFF cells, HCMV-luciferase reporter, 72 h; hits give low values; activity change, negative = inhibition, % at 57.5 µM; actives 4.5% (n = 410,000); AID 1259415, 2018; in the data active means activity change below about -60%; inconclusive means no clear call, values can overlap the other calls; inactive means above about -39%
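Human foreskin fibroblasts infected with luciferase-reporter HCMV at MOI 1 PFU/cell, compounds at two doses. Luciferase measured 72 h post infection; normalized to buffer-only basal and Salinomycin (10uM) controls.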
Pf growth 96h = Primary qHTS for delayed death inhibitors of the malarial parasite plastid, 96 hour incubation | P. falciparum luciferase reporter growth, 96 h | Potency, µM (doses to about 28.7 µM), usual class: inhibitors | actives 6.9% (n = 320,000) | AID 504834, 2011
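Two parasite generations (96 h, 37 C, 5% CO2) of compound exposure in infected erythrocytes (0.05% parasitemia, 2% hematocrit). Luciferase-reporter P. falciparum; decreased luminescence indicates inhibited growth, aimed at apicoplast-acting delayed death.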
Cycloheximide cs = Cycloheximide Counterscreen for Small Molecule Inhibitors of Shiga Toxin; max response, %; actives 12% (n = 300,000); cell reporter, cycloheximide protein synthesis inhibition counterscreen; in the data active means max response mostly above about 13%, no sharp cut-off; inactive means mostly below about 14%; further: read at 38.3 µM for the half of the compounds with a filed dose
A number is an active result. Hits are enriched below; roughly 20% of the tested compounds scored in any of these assays. Unless noted, the call rests on the fitted dose curve; in most records, active means well fitted inhibition curve with a large enough effect; inconclusive means small, poorly fitted or top-dose-only effect, or another doubt; inactive means no such curve, though single readings can be large or run the other way.

`OCC1(CCCc2ccccc2)CCN(Cc2cnc(N3CCOCC3)s2)CC1` gave Pf growth 48h inactive, Shiga toxin inh inactive, HCMV antiviral inactive, Pf growth 96h 9.28µM and Cycloheximide cs inactive.
`Cc1noc(C)c1-c1ccc2ncnc(NCc3cccn3C)c2c1` gave Shiga toxin inh inactive and Cycloheximide cs inactive.
CC(C)C(=O)N1CCCC1(C)C(=O)N(C)Cc1cccc2ccccc12 (stereo not given) was read as HCMV antiviral inactive.
Screening CCCn1c(N)c(N(C)C)c(=O)n(CC(=O)Nc2ccc(OC(F)(F)F)cc2)c1=O returned Pf growth 48h inactive, Shiga toxin inh inactive, HCMV antiviral inactive, Pf growth 96h 10.4µM and Cycloheximide cs inactive.
NC(=O)c1ccsc1NC(=O)COC(=O)c1ccccc1F was read as Pf growth 48h inconclusive, HCMV antiviral inactive and Pf growth 96h inactive.
Screening Cc1cc(Br)ccc1NC(=O)CN(C)C(=O)C1CCN(C(=O)c2ccc(F)cc2)CC1 returned Pf growth 48h inconclusive, HCMV antiviral inactive and Pf growth 96h inactive.
For CC(C)(C)c1ccc(C(=O)NCCCNC(=O)c2ccccn2)cc1 the results were Pf growth 48h inactive, Shiga toxin inh 42, HCMV antiviral inactive, Pf growth 96h inactive and Cycloheximide cs inactive.
Screening Cc1ccc(NC(=O)Cn2c(=O)n(Cc3nc(C)no3)c(=O)c3cc4c(cc32)OCO4)c(Cl)c1 returned HCMV antiviral inactive.
Screening O=C(O)c1ccc2c(=O)n3c(nc2c1)/C(=C/c1ccccc1OC(F)F)CC3 returned Pf growth 48h inactive, Shiga toxin inh inactive, HCMV antiviral inactive, Pf growth 96h inactive and Cycloheximide cs inactive.
Screening CCOc1ccc(C(=O)OCC(=O)Nc2cc(S(=O)(=O)N3CCOCC3)ccc2N2CCOCC2)cc1 returned HCMV antiviral inactive.
For O=C1CC(N2CCN(c3ccc(C(=O)c4ccc(F)cc4)cc3)CC2)C(=O)N1 (stereo not given) the results were Pf growth 48h inactive, Shiga toxin inh inactive, HCMV antiviral inactive and Cycloheximide cs 18.
Screening CSc1ccccc1OCc1cc(C(=O)N2CCC(Oc3cccnc3)CC2)no1 returned Pf growth 48h 13µM, Shiga toxin inh 95, HCMV antiviral inconclusive, Pf growth 96h inconclusive and Cycloheximide cs 42.
Screening CCOC(=O)[C@H]1[C@H]2COc3ccccc3[C@@H]2N2C(=O)c3c(C)cc(C)cc3NC(=O)[C@@]12C returned Pf growth 48h inconclusive, HCMV antiviral inactive and Pf growth 96h inconclusive.
Screening CCCCN(C)S(=O)(=O)c1ccc(C(=O)Nc2ccc(-c3nc4ccc(C)cc4s3)cc2)cc1 returned HCMV antiviral inactive.
For CCOC(=O)c1nn(-c2ccc3ccccc3c2)cc1O the results were Pf growth 48h inactive, Shiga toxin inh 108, HCMV antiviral inactive, Pf growth 96h inactive and Cycloheximide cs 39.
Screening CC1CC(C)CN(C(=S)SCc2nc(N)nc(Nc3ccccc3)n2)C1 (stereo not given) returned Pf growth 48h inconclusive, Shiga toxin inh inactive, HCMV antiviral -65, Pf growth 96h inconclusive and Cycloheximide cs inactive.
Screening O=C1c2ccccc2NC(c2ccccc2O)N1c1ccc(F)cc1 (stereo not given) returned Shiga toxin inh 56, HCMV antiviral inactive, Pf growth 96h inactive and Cycloheximide cs 67.
`Cc1ccc(C(=O)Nc2ccc(F)cc2)cc1NC1=NC2CS(=O)(=O)CC2S1` (stereo not given) gave Pf growth 48h inactive, Shiga toxin inh inactive, HCMV antiviral -101.3, Pf growth 96h 9.28µM and Cycloheximide cs inactive.
For Brc1ccc(-c2nc(-c3cccnc3)no2)o1 the results were Pf growth 48h inactive, Shiga toxin inh 111, HCMV antiviral inactive, Pf growth 96h inconclusive and Cycloheximide cs 69.
For CCOc1cc(C2NN=C(c3ccc(C)cc3)S2)ccc1O (stereo not given) the results were Pf growth 48h inactive, Shiga toxin inh 94, HCMV antiviral inactive, Pf growth 96h inactive and Cycloheximide cs 30.
CCOC(=O)N1CCN(C(=O)c2ccc3nc(N4CCC(C)CC4)sc3c2)CC1 was read as Pf growth 48h inconclusive, Shiga toxin inh 42, HCMV antiviral inactive, Pf growth 96h inactive and Cycloheximide cs 24.
Screening COc1ccc(/C=C2\SC(=O)N(CCNC(=O)C3CCN(S(=O)(=O)c4cccs4)CC3)C2=O)cc1 returned Pf growth 48h inactive, Shiga toxin inh 44, HCMV antiviral inactive, Pf growth 96h inactive and Cycloheximide cs 35.
